# Hit rate of the full screen: of about 94,000 compounds, about 6,200 (6.6%) were called active. Inconclusive results (about 31%) are left out. The sample holds actives, similar compounds and a random draw of the others, so the mix is not that of the screen. Values without a mark were called inactive. Calls follow the shape of the dose curve; as a rule, active = well fitted inhibition curve with a large enough effect; inconclusive = small, poorly fitted or top-dose-only effect; inactive = flat fitted curve, though single readings scatter.
# Assay: Cytotoxic Profiling in HEK 293 Cell Line of Diverse Libraries Using Quantitative High-Throughput Screening; also: nearly all actives have a fitted effect of over 60% in size
# Conditions: HEK 293 viability, ATP luminescence (CellTiter-Glo), 48-72 h; series mostly up to 115 µM; activity change, negative = cytotoxicity: at the top concentration
# Procedure, shortened: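 Read-out: CellTiter-Glo ATP luminescence. Cells: HEK 293, 250 cells/well. Exposure: 48 or 72 hr, 37 degree Celsius.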
# % is scaled to controls: 0 for no effect and ±100 for the full control effect; potency is read from the fitted curve at half-maximal effect.
SMILES,"activity change, negative = cytotoxicity",outcome,Potency
CC(C)(C)C(=O)Nc1cc(C2CC2)nn1-c1ccccc1,0.126% [at 172 µM],–,–
O=C(NCc1ccc(C(F)(F)F)cc1)c1ccc2nnc(-c3ccc(C(F)(F)F)cc3)n2c1,–,–,35.5 µM (active)
COc1ccccc1-c1onc(C)c1C(=O)NCCC(c1ccccc1)c1ccccc1,–,–,25.1 µM (active)
O=C1NCc2ccccc2CC12CCCN(Cc1ccc(F)cc1O)C2 (centres undefined),-29.2%,–,–
Fc1ccc(Nc2nc(-c3ccccc3F)no2)cc1,–,–,39.8 µM (active)
COc1ccc(CN2CCC3(Cc4ccccc4CNC3=O)C2)cc1OC (centres undefined),-18.4%,–,–
Cc1ccc(S(=O)(=O)N2CC[C@H](c3nnc(-c4ccccc4)o3)C2)cc1,-21.2% [at 172 µM],–,–
Cc1cc(S(=O)(=O)N2CCCN(C)c3ccccc32)ccc1F,–,–,79.4 µM (active)
COc1ccc2ccc(OCc3nc(C(=O)N4CCC(=O)NCC4C)co3)cc2c1 (centres undefined),–,–,44.7 µM (active)
COC(=O)[C@@H]1Cc2ncn(Cc3ccc(Cl)cc3)c2CN1S(=O)(=O)c1ccc(C(C)=O)cc1,-1.59%,–,–
CCOCC(=O)Nc1nn(-c2cccc(F)c2)c2cccc(N3CCOC3=O)c12,-23.7%,–,–
COc1cc(=O)n2c(c1C(=O)Nc1cc(C)ccc1C)CCCC2,5.72%,–,–
CC(Cn1cncn1)Nc1nc(-c2ccncc2)nc2c1cnn2C (centres undefined),–,inactive,–
CCOc1ccc2c(n1)CCN(C(=O)Nc1ccc(OC)cc1C)C2,-5.05%,–,–
O=C(c1cccc(F)c1)N1CCCC(c2nccn2Cc2cscn2)C1 (centres undefined),-9.43%,–,–
O=C1N2CCCC2CN1C1CCN(Cc2ccsc2)CC1 (centres undefined),-3.09% [at 172 µM],–,–
O=C(C1CCCCC1)N1CC2(Cc3ccccc3NC2=O)C1,-17.9%,–,–
Cc1cc(S(=O)(=O)N2CCC(n3cnnc3C(C)C)CC2)ccc1F,-7.71%,–,–
COc1ccc(C2(C(=O)NCc3cccc(C(F)(F)F)c3)CCOCC2)cc1,-18.9%,–,–
COc1ccc(CCNC(=O)C2CC(=O)N(c3n[nH]c4cccc(F)c34)C2)cc1 (centres undefined),8.78%,–,–
COc1ccccc1Nc1ccnc(N2CCC(NC(=O)NC(C)C)CC2)n1,-0.588%,–,–
CC(C)N1C[C@H](O)C[C@H]1c1nnc2n1CCN(C(=O)c1ccccn1)CC2,-14.3%,–,–
COc1ccc(CC2CCOC3(CCN(C(=O)NCC(C)C)CC3)C2)cc1 (centres undefined),–,–,39.8 µM (active)
CCOC(=O)C1(Cc2ccc(F)cc2F)CCCN(Cc2cccc(OC)c2O)C1 (centres undefined),–,–,39.8 µM (active)
CC(=O)N1CCN(C(=O)c2cc(-c3cccc(F)c3)nc3c2cnn3C)CC1,2.75%,–,–

SMILES,"activity change, negative = cytotoxicity",outcome,Potency
COc1cccc(C(=O)N2CCC(N3C(=O)c4c(c(C)nn4-c4ccccc4)C3C)C2)c1 (centres undefined),–,–,35.5 µM (active)
Cc1ccc(C)c(NC(=O)Cn2nc3n(c2=O)CCCCC3)c1,1.83%,–,–
CCOC(=O)C1=CN(CC(=O)Nc2ccccc2F)S(=O)(=O)N=C1C,9.12%,–,–
CCOC(=O)[C@@H]1[C@@H](OC)C(=O)N(Cc2ccccc2)C12CCN(C(=O)c1ccc(F)cc1)CC2,-20.8%,–,–
CCn1ncc(N2CCC(NC(=O)C(C)c3ccccc3)CC2)cc1=O (centres undefined),-2.7%,–,–
COc1ccc(CN2CCC3(CC2)Cc2ccccc2CNC3=O)cn1,-2.09%,–,–
COCC1(CNS(=O)(=O)c2ccc(F)cc2)C[C@@H](O)[C@@H](O)C1 (some centres undefined),-6.02% [at 172 µM],–,–
COCc1ccc2c(c1)c(OC(C)(C)C(=O)N1CCN(C)CC1)nn2Cc1cccnc1,–,inactive [at 172 µM],–
Cc1nc(-c2ccccc2OC2CN(S(=O)(=O)c3c(C)noc3C)C2)no1,–,inactive,–
O=C(C1CCCN(c2ccnc3ccnn23)C1)N1CCCCC1 (centres undefined),-26.9% [at 172 µM],–,–
CCOc1ccc(-c2cc3c(=O)n(CCNC(=O)c4ccc(OC)cc4C)ccn3n2)cc1,-42.3%,–,–
COc1ccc(C(=O)N2CCc3nc(C4CC4)nc(-c4ccc(Cl)cc4)c3C2)cc1,-23.7%,–,–
C[C@H]1[C@@H]2[C@@H](O)C([C@H](C)C(=O)NCCN3CCOCC3)CC[C@@]2(C)CC[C@@H]1NC(=O)c1ccccc1 (some centres undefined),-4.94%,–,–
COc1ccccc1CN1CC[C@H](CNC(C)=O)[C@H](N(C)C)C1,–,inactive,–
COc1cc(CN2CCC3(CC2)CC(O)CCO3)ccc1F (centres undefined),–,inactive,–
COCCN1CCOC[C@H]2CCN(C(=O)c3sc(C)nc3C)C[C@H]21,8.08%,–,–
CC(=O)N1CCC(Cc2ccc(C(=O)NC3CC3)cc2)CC1,-1.11%,–,–
Cc1noc(C)c1-c1cc(-c2ccccc2Oc2ccccc2)cn2cncc12,–,–,79.4 µM (active)
CCOc1ccc2c(n1)CCN(C(=O)C(C)C)C2,-20.1%,–,–
O=C(Nc1ccc([C@H]2OCC(=O)N(C3CCOCC3)[C@@H]2CO)cc1)c1ccc(F)c(Cl)c1,-13%,–,–
O=c1[nH]c(N2CCOCC2)nc2c1CCN(Cc1cccc(F)c1)CC2,-0.181%,–,–
Cc1noc(C)c1[S+](=O)([O-])N1CCCC(c2nnc3n2C(C(=O)O)CC3)C1 (centres undefined),–,inactive,–
CCNC(=O)[C@@H]1CCCN1[C@@H](C(=O)NC)c1ccccc1OC,2.6% [at 172 µM],–,–
CN(C)C(=O)c1cc(-c2cccc(C(F)(F)F)c2)c2nncn2n1,–,inactive,–
